# Measurements as given in PubChem BioAssay (NCATS).
# Records with an inconclusive call do not appear. Where a call stands in place of a potency, no number is given. Calls of active or inactive are those of the source. Unless noted, calls follow the shape of the full dose curve.
# Assays:
# [1] = NS1 protein of Zika virus - qHTS assay to identify small molecule inhibitors in human HEK 293 cells (AID 1347053; active = well fitted curve in the direction sought with a large enough effect; an effect the other way counts as inactive or inconclusive; also: series mostly up to about 46 µM; nearly all actives have a fitted effect of over 55% in size)
# How it was run: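 Read-out is a two-antibody TR-FRET for ZIKV NS1, normalized between uninfected cells and infected cells. Compound added 1 h before MR766 infection at MOI 0.5; human HEK 293 cells incubated 24 h, 37 C.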
# [2] = qHTS for Inhibitors of the Functional Ribonucleoprotein Complex (vRNP) of Lassa (LASV) Arenavirus: LASV Primary Screen - GLuc reporter signal (AID 1347082; calls by dose curve; tested in HEK293 reporter line; also: series mostly up to about 57 µM; nearly all actives have a fitted effect of over 60% in size)
# [3] = qHTS for Inhibitors of the Functional Ribonucleoprotein Complex (vRNP) of Lassa (LASV) Arenavirus: Viability assay - alamar blue signal for LASV Primary Screen (AID 1347083; calls by dose curve; tested in HEK293 reporter line; also: series mostly up to about 57 µM; nearly all actives have a fitted effect of over 80% in size)
# [4] = Natriuretic polypeptide receptor (hNpr1) antagonism - Pilot counterscreen GloSensor control cell line (AID 1347045); also: potency is read from the fitted curve at half-maximal effect
# How it was run: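 The SNP-driven cGMP luminescence signal (50 uM, 20 min, room temperature) was measured in GloSensor HEK293 control cells. Compounds were tested as a LOPAC titration series and preincubated for 30-50 min.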
# [5] = target: Atrial natriuretic peptide receptor 1 (Homo sapiens) (UniProt P16066); experiment: Natriuretic polypeptide receptor (hNpr1) antagonism - Pilot screen (AID 1347049);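 also: agonist-evoked cGMP luminescence read 20 min after hNppA addition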; also: potency is read from the fitted curve at half-maximal effect
# How it was run: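 cGMP-sensor HEK293/hNpr1 cells, 1500/well, plated overnight at 37C. 2% GloSensor reagent, 2 h RT. Compound (23 nL pin transfer) 30 min RT, baseline luminescence pre-read. 0.1 nM hNppA, 20 min RT, post-read.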
# [6] = target: Atrial natriuretic peptide receptor 2 (Homo sapiens) (UniProt P20594); experiment: Natriuretic polypeptide receptor (hNpr2) antagonism - Pilot subtype selectivity assay (AID 1347050); also: potency is read from the fitted curve at half-maximal effect
# How it was run: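 Luminescence from a genetically encoded cGMP luciferase biosensor in hNpr2-expressing HEK293 cells is read before and 20 min after adding 1 nM hNppC. Test compounds, in interplate 1:5 titrations, are added 30-50 min ahead of the agonist.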
# [7] = target: T1, Tyrosine-protein phosphatase non-receptor type substrate 1 (Homo sapiens) + Leukocyte surface antigen CD47 (Homo sapiens) (UniProt P78324+Q08722); experiment: CD47-SIRPalpha protein protein interaction - HTRF assay qHTS validation (AID 1347058; active = well fitted curve in the direction sought with a large enough effect in the signal ratio, not every such curve was filed as active; the % refers to the signal ratio; also: series mostly up to about 38 µM)
# How it was run: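 Soluble extracellular domains (6His-CD47, Avi-tag-biotinylated SIRPalpha) in PBS pH 7.4 with 0.05% IGEPAL CA-630. Compounds were preincubated 30 min at RT with CD47 and anti-His-Eu, then SIRPalpha and SAV-XL665 were added. TR-FRET 665/615 ratio.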
# [8] = target: T1, Tyrosine-protein phosphatase non-receptor type substrate 1 (Homo sapiens) + Leukocyte surface antigen CD47 (Homo sapiens); experiment: CD47-SIRPalpha protein protein interaction - Alpha assay qHTS validation (AID 1347059; active = well fitted curve in the direction sought with a large enough effect; an effect the other way counts as inactive or inconclusive;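 also: bead proximity luminescence from CD47 binding SIRPalpha after compound preincubation with SIRPalpha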; also: potency is read from the fitted curve at half-maximal effect)
# How it was run: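 SIRPalpha-biotin 25 nM + cpd, 30 min RT, dark; add CD47-His 12.5 nM, 30 min; add Ni-NTA/SAV beads 10 ug/mL, 30 min; AlphaScreen. Buffer PBS pH 7.4 + 0.05% IGEPAL CA-630. Non-biotinylated SIRPalpha as control inhibitor.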
# [9] = qHTS for Inhibitors of the Functional Ribonucleoprotein Complex (vRNP) of Lymphocytic Choriomeningitis Arenaviruses (LCMV): Viability assay - alamar blue signal for LCMV Primary Screen (AID 1347085; calls by dose curve; tested in HEK293 reporter line; also: series mostly up to about 57 µM; nearly all actives have a fitted effect of over 80% in size)
# [10] = target: Nucleoprotein (Lymphocytic choriomeningitis virus (strain Armstrong)) (UniProt P09992); experiment: qHTS for Inhibitors of the Functional Ribonucleoprotein Complex (vRNP) of Lymphocytic Choriomeningitis Arenaviruses (LCMV): LCMV Primary Screen - GLuc reporter signal (AID 1347086); also: series mostly up to about 57 µM; nearly all actives have a fitted effect of over 70% in size
# [11] = target: T1, Tyrosine-protein phosphatase non-receptor type substrate 1 (Homo sapiens) + Leukocyte surface antigen CD47 (Homo sapiens); experiment: CD47-SIRPalpha protein protein interaction - LANCE assay qHTS validation (AID 1347057; active = well fitted curve in the direction sought with a large enough effect in the signal ratio, with a control signal flat, not every such curve was filed as active; the % refers to the signal ratio; also: series mostly up to about 38 µM)
# How it was run: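 Inhibition of soluble CD47/SIRPalpha ectodomain association by titrated compounds, measured as 665/615 nm time-resolved FRET ratio after sequential 30 min room-temperature incubations.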
# [12] = target: Parathyroid hormone/parathyroid hormone-related peptide receptor (Homo sapiens) (UniProt Q03431); experiment: qHTS for PTHR1 Agonists: Optimization Screen against the NCGC LOPAC library (AID 1347079; active = well fitted curve in the direction sought with a large enough effect; an effect the other way counts as inactive or inconclusive;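 also: GloSensor cAMP luminescence in HEK-293 GP2 cells expressing human PTHR1 with IBMX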)
# How it was run: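 Signal increase flags agonism. GP2 cells, derived from HEK-293, express human PTHR1 and a GloSensor cAMP construct.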
# Nucleoprotein (Lymphocytic choriomeningitis virus (strain Armstrong)), sequence (P09992 whole entry, looked up): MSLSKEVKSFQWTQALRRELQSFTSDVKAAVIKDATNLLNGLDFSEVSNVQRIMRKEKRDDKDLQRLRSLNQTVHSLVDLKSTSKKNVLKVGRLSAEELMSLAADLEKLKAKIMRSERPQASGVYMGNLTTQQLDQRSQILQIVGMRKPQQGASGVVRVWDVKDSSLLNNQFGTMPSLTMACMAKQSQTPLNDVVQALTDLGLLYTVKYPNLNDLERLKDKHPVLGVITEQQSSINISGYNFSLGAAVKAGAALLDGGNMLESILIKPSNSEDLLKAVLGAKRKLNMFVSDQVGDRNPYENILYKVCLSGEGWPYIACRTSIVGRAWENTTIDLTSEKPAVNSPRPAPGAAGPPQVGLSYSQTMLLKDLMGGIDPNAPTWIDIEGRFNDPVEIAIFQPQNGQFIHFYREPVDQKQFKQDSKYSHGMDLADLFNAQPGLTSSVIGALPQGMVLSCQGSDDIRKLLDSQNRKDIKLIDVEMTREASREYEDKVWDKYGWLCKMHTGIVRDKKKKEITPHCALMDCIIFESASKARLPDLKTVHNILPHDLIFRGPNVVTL
# T1 sequence (P78324 whole entry, looked up, the tested form may be a part): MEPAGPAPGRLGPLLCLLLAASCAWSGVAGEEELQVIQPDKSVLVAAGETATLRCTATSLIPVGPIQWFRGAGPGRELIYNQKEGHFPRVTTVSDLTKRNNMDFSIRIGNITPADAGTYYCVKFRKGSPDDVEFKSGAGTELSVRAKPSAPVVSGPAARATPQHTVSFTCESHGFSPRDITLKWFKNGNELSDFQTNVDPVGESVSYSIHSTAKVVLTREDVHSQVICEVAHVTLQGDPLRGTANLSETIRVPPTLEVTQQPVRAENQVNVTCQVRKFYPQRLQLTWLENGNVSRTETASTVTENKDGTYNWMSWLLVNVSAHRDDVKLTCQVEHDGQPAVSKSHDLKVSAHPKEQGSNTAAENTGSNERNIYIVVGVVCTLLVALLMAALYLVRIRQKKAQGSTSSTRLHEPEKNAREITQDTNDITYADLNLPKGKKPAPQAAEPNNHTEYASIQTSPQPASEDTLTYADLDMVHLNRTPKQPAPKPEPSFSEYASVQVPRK
# T1 sequence (Q08722 whole entry, looked up, the tested form may be a part): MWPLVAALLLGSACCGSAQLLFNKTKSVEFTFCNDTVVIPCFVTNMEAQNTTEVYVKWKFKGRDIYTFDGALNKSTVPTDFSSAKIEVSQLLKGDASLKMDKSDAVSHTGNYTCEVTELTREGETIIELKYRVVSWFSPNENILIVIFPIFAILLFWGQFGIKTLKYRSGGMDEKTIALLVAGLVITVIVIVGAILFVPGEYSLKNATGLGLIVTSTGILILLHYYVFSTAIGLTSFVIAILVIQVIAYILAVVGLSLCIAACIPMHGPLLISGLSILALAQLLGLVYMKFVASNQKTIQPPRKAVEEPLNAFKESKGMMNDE
# Atrial natriuretic peptide receptor 1 (Homo sapiens), sequence (P16066 whole entry, looked up): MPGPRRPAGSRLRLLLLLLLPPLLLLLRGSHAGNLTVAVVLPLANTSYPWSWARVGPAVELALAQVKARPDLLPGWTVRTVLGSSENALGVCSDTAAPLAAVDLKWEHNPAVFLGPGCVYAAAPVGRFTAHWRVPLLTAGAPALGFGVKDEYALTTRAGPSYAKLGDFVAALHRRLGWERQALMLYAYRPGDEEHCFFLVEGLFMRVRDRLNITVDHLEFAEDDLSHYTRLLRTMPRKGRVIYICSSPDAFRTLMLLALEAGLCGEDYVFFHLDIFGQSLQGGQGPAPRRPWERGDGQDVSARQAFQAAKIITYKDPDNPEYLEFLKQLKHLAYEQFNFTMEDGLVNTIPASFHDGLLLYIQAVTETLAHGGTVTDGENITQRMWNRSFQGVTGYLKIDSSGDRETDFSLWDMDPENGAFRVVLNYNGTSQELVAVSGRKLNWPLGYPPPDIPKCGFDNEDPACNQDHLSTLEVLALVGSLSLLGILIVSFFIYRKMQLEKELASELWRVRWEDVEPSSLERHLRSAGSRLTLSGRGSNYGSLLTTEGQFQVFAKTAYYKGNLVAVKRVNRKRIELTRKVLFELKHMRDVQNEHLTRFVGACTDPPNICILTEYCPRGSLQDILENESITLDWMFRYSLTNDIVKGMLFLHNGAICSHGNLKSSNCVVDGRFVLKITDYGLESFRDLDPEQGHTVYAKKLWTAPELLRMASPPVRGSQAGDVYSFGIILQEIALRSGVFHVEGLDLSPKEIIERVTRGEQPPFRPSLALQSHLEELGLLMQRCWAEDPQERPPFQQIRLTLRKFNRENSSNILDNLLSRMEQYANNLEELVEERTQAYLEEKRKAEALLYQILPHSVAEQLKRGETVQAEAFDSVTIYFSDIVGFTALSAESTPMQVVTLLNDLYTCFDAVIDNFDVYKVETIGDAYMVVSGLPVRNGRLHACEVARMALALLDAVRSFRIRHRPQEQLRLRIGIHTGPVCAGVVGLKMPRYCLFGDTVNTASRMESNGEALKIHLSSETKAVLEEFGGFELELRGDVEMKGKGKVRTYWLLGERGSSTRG
# Atrial natriuretic peptide receptor 2 (Homo sapiens), sequence (P20594 whole entry, looked up): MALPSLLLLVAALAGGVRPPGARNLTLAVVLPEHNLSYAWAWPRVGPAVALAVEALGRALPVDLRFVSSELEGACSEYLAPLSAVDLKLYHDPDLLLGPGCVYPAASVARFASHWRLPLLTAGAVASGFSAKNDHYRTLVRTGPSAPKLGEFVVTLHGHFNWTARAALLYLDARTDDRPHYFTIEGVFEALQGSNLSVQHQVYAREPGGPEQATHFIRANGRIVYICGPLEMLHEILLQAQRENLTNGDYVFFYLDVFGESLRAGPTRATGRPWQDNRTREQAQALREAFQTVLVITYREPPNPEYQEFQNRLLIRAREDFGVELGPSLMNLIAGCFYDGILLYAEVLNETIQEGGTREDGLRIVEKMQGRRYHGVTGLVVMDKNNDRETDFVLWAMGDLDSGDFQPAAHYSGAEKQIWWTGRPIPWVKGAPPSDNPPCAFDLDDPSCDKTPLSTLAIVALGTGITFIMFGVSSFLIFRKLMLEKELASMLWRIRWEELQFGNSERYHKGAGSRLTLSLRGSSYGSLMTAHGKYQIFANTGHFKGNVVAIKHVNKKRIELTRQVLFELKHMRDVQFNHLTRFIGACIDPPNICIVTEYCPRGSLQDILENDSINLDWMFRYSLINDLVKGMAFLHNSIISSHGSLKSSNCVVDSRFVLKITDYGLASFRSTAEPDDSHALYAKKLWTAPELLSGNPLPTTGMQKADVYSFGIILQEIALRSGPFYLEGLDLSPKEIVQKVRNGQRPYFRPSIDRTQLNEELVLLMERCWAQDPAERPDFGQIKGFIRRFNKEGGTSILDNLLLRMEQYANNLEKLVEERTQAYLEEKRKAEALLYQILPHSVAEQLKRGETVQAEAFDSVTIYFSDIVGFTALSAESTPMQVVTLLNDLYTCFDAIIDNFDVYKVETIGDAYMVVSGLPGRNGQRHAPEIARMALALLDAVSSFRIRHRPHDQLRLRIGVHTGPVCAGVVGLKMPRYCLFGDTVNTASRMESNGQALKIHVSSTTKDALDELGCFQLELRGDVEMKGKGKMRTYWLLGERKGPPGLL
# Parathyroid hormone/parathyroid hormone-related peptide receptor (Homo sapiens), sequence (Q03431 whole entry, looked up): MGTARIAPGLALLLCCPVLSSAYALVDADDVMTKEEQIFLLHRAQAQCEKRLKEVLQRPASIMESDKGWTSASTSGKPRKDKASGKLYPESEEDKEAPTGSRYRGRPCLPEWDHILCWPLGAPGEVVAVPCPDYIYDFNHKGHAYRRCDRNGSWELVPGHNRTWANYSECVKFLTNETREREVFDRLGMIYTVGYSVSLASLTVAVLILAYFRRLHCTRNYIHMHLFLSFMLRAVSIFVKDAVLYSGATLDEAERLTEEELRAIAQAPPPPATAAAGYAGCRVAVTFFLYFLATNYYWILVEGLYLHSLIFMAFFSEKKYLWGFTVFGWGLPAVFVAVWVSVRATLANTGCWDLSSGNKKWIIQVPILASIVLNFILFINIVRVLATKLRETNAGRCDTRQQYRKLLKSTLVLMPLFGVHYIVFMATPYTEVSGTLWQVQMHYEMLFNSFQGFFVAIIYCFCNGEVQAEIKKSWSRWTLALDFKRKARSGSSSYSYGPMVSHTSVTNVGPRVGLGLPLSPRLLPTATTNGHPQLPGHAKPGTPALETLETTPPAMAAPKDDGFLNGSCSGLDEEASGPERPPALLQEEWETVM
SMILES,Potency [1],Potency [2],Potency [3],Potency [4],Potency [5],Potency [6],outcome [7],Potency [8],Potency [9],Potency [10],outcome [11],outcome [12]
CC1(C)CC/C(=C/c2ccc(Cl)cc2)C1(O)Cn1cncn1 (centres undefined),inactive,inactive,inactive,–,–,–,–,–,–,–,–,–
NCCc1c[nH]c2ccc(O)cc12,inactive,inactive,inactive,inactive,inactive,inactive,inactive,inactive,inactive,inactive,–,–
CS(=N)(=O)CC[C@H](N)C(=O)O (some centres undefined),inactive,inactive,inactive,inactive,inactive,inactive,inactive,inactive,inactive,inactive,inactive,–
CNCCc1ccc(O)c(O)c1,inactive,inactive,inactive,inactive,inactive,inactive,inactive,inactive,inactive,inactive,–,inactive
CNCCc1c[nH]c2ccc(O)cc12,inactive,inactive,inactive,inactive,inactive,inactive,inactive,inactive,inactive,inactive,–,–
NC(=NCCC[C@H](N)C(=O)O)N[N+](=O)[O-],inactive,inactive,inactive,inactive,inactive,inactive,inactive,inactive,inactive,inactive,–,–
O=C(O)Cc1cnc[nH]1,inactive,inactive,inactive,inactive,inactive,inactive,inactive,inactive,inactive,inactive,–,–
CCCN(CCC)[C@@H]1CCc2ccc(O)cc2C1,inactive,inactive,inactive,inactive,inactive,inactive,inactive,inactive,inactive,inactive,–,inactive
c1ccc2sc(C3(N4CCCCC4)CCCCC3)cc2c1,inactive,inactive,inactive,inactive,inactive,inactive,inactive,inactive,inactive,inactive,–,–
NCc1cc(=O)[nH]o1,inactive,inactive,inactive,inactive,inactive,inactive,inactive,inactive,inactive,inactive,inactive,–
CN[C@@H]1C[C@@H](c2ccc(Cl)c(Cl)c2)c2ccccc21,–,–,–,26.1 µM (active),0.757 µM (active),18.5 µM (active),inactive,inactive,–,–,inactive,–
O=C(O)[C@@H]1CCN1,inactive,inactive,inactive,inactive,inactive,inactive,inactive,inactive,inactive,inactive,inactive,–
C#CCOC(=O)C1=CCCN(C)C1,inactive,inactive,inactive,inactive,inactive,inactive,inactive,inactive,inactive,inactive,–,inactive
NC(CP(=O)(O)O)C(=O)O (centres undefined),inactive,inactive,inactive,inactive,inactive,inactive,inactive,inactive,inactive,inactive,–,–
C=CCN1CC[C@]23CCCCC2[C@H]1Cc1ccc(O)cc13 (some centres undefined),inactive,inactive,inactive,inactive,inactive,inactive,inactive,inactive,inactive,inactive,–,inactive
CC(C)Oc1cccc(NC(=O)c2ccccc2C(F)(F)F)c1,inactive,inactive,inactive,–,–,–,–,–,inactive,–,–,–
C[N+]1(C)C2CCC1CC(OC(=O)C(CO)c1ccccc1)C2 (centres undefined),inactive,inactive,inactive,inactive,inactive,inactive,inactive,inactive,inactive,inactive,–,inactive
CC(C)Oc1cccnc1N(C)C1CCN(Cc2ccccc2)CC1,inactive,inactive,inactive,inactive,inactive,inactive,inactive,inactive,inactive,inactive,–,–
Clc1cnc(Oc2ccc(Oc3ncc(Cl)cc3Cl)cc2)c(Cl)c1,inactive,inactive,inactive,inactive,inactive,inactive,inactive,inactive,inactive,inactive,inactive,–
CC(C)NC(C)Cc1ccc(I)cc1 (centres undefined),inactive,inactive,inactive,inactive,–,inactive,inactive,inactive,inactive,inactive,–,–
CCCCc1ccc(C(=O)O)nc1,inactive,inactive,inactive,inactive,inactive,inactive,inactive,16.5 µM (active),inactive,inactive,inactive,–
NCCc1c[nH]c2ccccc12,inactive,inactive,inactive,inactive,inactive,inactive,inactive,inactive,inactive,inactive,–,–
Nc1ccc([N+](=O)[O-])cc1,inactive,–,–,–,–,–,–,–,–,–,–,–
CCCN(CCC)C1CCc2ccc(O)cc2C1 (centres undefined),inactive,inactive,inactive,inactive,inactive,inactive,inactive,inactive,inactive,inactive,–,–
O=C1CCCN1CC#CCN1CCCC1,inactive,inactive,inactive,inactive,inactive,inactive,inactive,inactive,inactive,inactive,–,inactive
